Laboratory results published in PubChem BioAssay (NCI).
This is part of a sample that, as a whole, favours compounds with a hit. Of some 83,000 tested, about 20% had one in any assay.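 Values shown are percent growth following 48 h exposure of cells in 96-well plates to a single concentration of compound; below 10 was considered active.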 Values without a mark were called inactive. Active and inactive are the calls of the source.

Test system: A549/ATCC NSCLC
Experiment: NCI-60 one-dose screen, 48 h (100 = growth as untreated, 0 = no growth, -100 = all killed)
Settings: 10 µM unless noted

Compound | growth
COc1cc(C(=O)n2nc(N3CCN(C)CC3)c3cc(N)ccc32)cc(OC)c1OC | 65.3%
O=C1N[C@@H]2NC(=[N+]3CCOCC3)N[C@@H]2N1 | 101%
N#Cc1c(N)nnn1Cc1cc(=O)oc2c1ccc1ccccc12 | 91.1%
COc1cc(OC)cc(C2=C3CC[C@@H]4[C@H](CC[C@]5(C)C(=O)CC[C@@H]45)C3=CC3C(O)c4cccnc4N4C(=O)COC234)c1 (stereo not given in full) | 94.2%
C=C(C)[C@@H]1CC[C@]2(C(=O)N3CCN(C)CC3)CC[C@]3(C)[C@H](CC[C@@H]4[C@@]5(C)CC(=C/c6ccncc6)/C(=N/O)C(C)(C)[C@@H]5CC[C@]43C)[C@@H]12 | 73.9%
CN1CCN(Cc2ccc3c(NNC(=O)c4ccccc4)nc4cc(F)ccc4n23)CC1 | 14.8%
CCOC(=O)c1c2c(n3ccc(C)cc13)C(=O)c1ccccc1C2=O | 62.5%
CCCC(=O)NC(c1ccc2c(c1)OCO2)c1ccc2cccnc2c1O (stereo not given) | 20.8%
Cc1nc2sc(C(=O)Nc3ccccc3)c(N)c2cc1C(=O)c1ccccc1 | 23.7%
COC(=O)c1ccc2c(c1)C(=O)c1c-2n(CCCN)c(=O)c2cc([N+](=O)[O-])ccc12 | -94% (active)
CO[C@]12C=C/C(=C(/C(=O)OCc3cccnc3)C(=O)CCCCCCCC[C@@]3(OC)C=C/C(=C(/C(=O)OCc4cccnc4)C(=O)CCCCCCCC1)O3)O2 | 10.7%
Brc1c2c(c(Br)c3ccccc13)CCCC2 | 79.7%
Cc1cc2c([nH]1)CSc1cc(S(=O)(=O)c3ccccc3)c(=O)[nH]c1-2 | 52.2% [100 µM]
CC1=C(Nc2ccc(N3CCN(C)CC3)cc2)C(=O)c2cncnc2C1=O | 92.6%
CCCCCCC1(C)NCCO1 (stereo not given) | 99.4%
C#CCOc1cccc(Nc2ncnc3ccc(NC(=O)CCl)cc23)c1 | -38.6% (active)
COc1ccc(C(=O)C2C(c3ccc(OC)cc3)CN(C)C23C(=O)Nc2ccccc23)cc1 (stereo not given) | 87.9%
CCN(CC)CCNC(=O)c1cn2ncnc(Oc3ccc(NC(=O)Nc4ccc(Cl)c(C(F)(F)F)c4)c(F)c3)c2c1C | 4.56% (active)
CC(=O)OCc1nc(C#N)c(N(C)C)o1 | 92.5%
CN[C@]12CC3(C=CC(=O)C=C3)O[C@@]1(Cc1ccc(OC)cc1)N(C)C(=O)N2 | 79.7%

Compound | growth
C=C(CNCCc1ccc(O)cc1)[C@@H]1CC[C@]2(CO)CC[C@]3(C)[C@H](CC[C@@H]4[C@@]5(C)CCC(NCCO)C(C)(C)[C@@H]5CC[C@]43C)[C@@H]12 (stereo not given in full) | -39% (active)
O=C1/C(=C\c2cn(-c3ccccc3)nc2-c2ccc(-c3cccs3)cc2)CCc2ccccc21 | 60.4%
Cc1ccc(-c2nn(-c3ccccc3)cc2C=C2C(=O)ON=C2C(C)C)cc1 | 86.8%
CC/C(=C(/c1ccc(Cl)cc1)c1ccc(OCCN2CCCC2)cc1)c1ccc(OC)cc1 | 61.9%
Cc1c(-c2nc3ccc(F)cc3c(=O)[nH]2)c2ccccc2n1C | 46.4%
COC1=CC(c2ccc[nH]2)=N/C1=C\c1[nH]c(C)c(C(=O)OCc2ccccc2)c1C | -26.8% (active)
COc1ccc(C/C(C)=C(/c2ccc(OCCN3CCCCC3)cc2)c2ccc(OC(=O)NCc3ccccc3)cc2)cc1 | -93.4% (active)
CC(C)N1CN2C(=S)NC3C2N(C1)C(=S)N3C (stereo not given) | 90.8%
CCCCN[C@H]1CC[C@@]2(C)[C@@H](CC[C@@]3(C)[C@H]2[C@H](O)C[C@H]2/C(=C(\CCC=C(C)C)C(=O)OC)[C@@H](OC(C)=O)C[C@@]23C)[C@@H]1C | 103%
O=[N+]([O-])c1ccc(-c2nc(N3CCOCC3)c3c4c(sc3n2)CCCC4)cc1 | 95.7%
COc1cc(N2C(=O)[C@H](O)C2c2ccc(SC)cc2)cc(OC)c1OC (stereo not given in full) | 17%
C#Cc1ccc(NC(=O)c2ccc(/C=C/C(=O)c3nccn3C)cc2)cc1 | -0.388% (active)
Cc1nnc(NC(=O)c2nc(S(=O)(=O)Cc3ccc(F)cc3)ncc2Cl)s1 | 79.3%
Cc1ccccc1/C=C1\CN(C(=O)OC(C)(C)C)C/C(=C\c2ccccc2C)C1=O | 49.1%
C[C@]12C=CC(=O)C=C1CCC1C2[C@@H](O)C[C@@]2(C)C1CC[C@]2(O)C(=O)COC(=O)CCC(=O)O (stereo not given in full) | 71.3%
O=C(Cn1c2c(c3ccccc31)CCCC2)Nc1ccc(-c2nc3ccccc3s2)cc1 | 105%
Cc1cc(Cl)ccc1Nc1nc(C(F)(F)F)ccc1C(=O)N/N=C/c1ccc([N+](=O)[O-])cc1 | -15.3% (active)
O=C(Nn1c2c(sc1=NCc1ccccc1)C(=O)c1ccccc1C2=O)c1cc2ccc1CCc1ccc(cc1)CC2 | 80%
CC(C)c1ccc(COCc2cc(CN3CCCC3)c(O)c3ncccc23)cc1 | 7.74% (active)
Cn1cccc1C(=O)C1C(c2cccc([N+](=O)[O-])c2)C2C3CCCCC3CN2C12C(=O)Nc1ccc(Cl)cc12 (stereo not given) | 29.1%
